This is an account of results in PubChem BioAssay (EPA / NIEHS).

Values joined by “and” are separate entries in the source; they are usually repeats but may differ in a detail not shown here. Identical values can stand only once. Results filed as inconclusive are left out. Active and inactive are the calls of the source. How the source made its calls, unless noted: active means hit-call score of the fitted dose curve at least 0.9, where 1 is the maximum; inactive means score below 0.9.

Experiment [1] in a line: ATG_NF_kB_CIS: Attagene CIS-FACTORIAL HepG2 Assay for human Nuclear Factor Kappa B (NF-kB) (AID 2282991). The note with it: HepG2 Attagene cis-factorial NF-kB reporter mRNA; actives raise or lower the signal. An outline of the steps: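 Transient MRTU transfection of human HepG2 liver cells → 24 h chemical exposure → total RNA, oligo(dT) RT → PCR, 6-FAM primer extension, HpaI digest 2 h 37 C → CE fragment analysis. Bidirectional fitting, DMSO negative control.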

Experiment [2] in a line: ATG_NRF2_ARE_CIS: Attagene CIS-FACTORIAL HepG2 Assay for human Nuclear Factor Erythroid 2 Related Factor 2 (NFR2) response to Antioxidant Response Elements (ARE) (AID 2282992).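 On AC50: reporter mRNA level measured by RT-PCR and capillary electrophoresis fluorescence.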 The note with it: HepG2 Attagene ARE/NRF2 reporter, transcription factor activity; actives raise or lower the signal. An outline of the steps:
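Endogenous transcription factor activity in human liver HepG2 cells is tracked via a cis-element-driven reporter within a multiplexed set. mRNA induction is read by RT-PCR and capillary electrophoresis after 24 h, with DMSO as baseline.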

Experiment [3] is described as follows: ATG_Oct_MLP_CIS: Attagene CIS-FACTORIAL HepG2 Assay for human Octamer-Binding Transcription Factor (Oct) (AID 2282993). The note with it: HepG2 Attagene cis-factorial Oct reporter, mRNA; actives raise or lower the signal. An outline of the steps: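 Using HepG2 cells bearing transfected cis-reporter constructs, mRNA induction was read after 24 h by fluorescent RT-PCR and capillary electrophoresis, with DMSO defining baseline for gain- or loss-of-signal fits.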

In experiment [4] the target is human Peroxisome Proliferator-activated Receptor alpha (PPARa), PPARA (gene 5465) (UniProt Q07869). In words: ATG_PPARa_TRANS: Attagene TRANS-FACTORIAL HepG2 Assay for human Peroxisome Proliferator-activated Receptor alpha (PPARa) (AID 2283001; active means hit-call score of the fitted dose curve at least 0.9, where 1 is the maximum;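 on AC50: potency for gain of reporter signal over DMSO so agonist or activator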). A digest of the protocol: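 Transfected HepG2 cells treated with test chemical for 24 h. RNA isolated, reverse-transcribed with oligo(dT), PCR-amplified, FAM-labelled and HpaI-digested. Fragments sized by capillary electrophoresis; gain-of-signal fit relative to DMSO.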
Sequence of human Peroxisome Proliferator-activated Receptor alpha (PPARa), PPARA (gene 5465) (Q07869 whole entry, looked up, the tested form may be a part): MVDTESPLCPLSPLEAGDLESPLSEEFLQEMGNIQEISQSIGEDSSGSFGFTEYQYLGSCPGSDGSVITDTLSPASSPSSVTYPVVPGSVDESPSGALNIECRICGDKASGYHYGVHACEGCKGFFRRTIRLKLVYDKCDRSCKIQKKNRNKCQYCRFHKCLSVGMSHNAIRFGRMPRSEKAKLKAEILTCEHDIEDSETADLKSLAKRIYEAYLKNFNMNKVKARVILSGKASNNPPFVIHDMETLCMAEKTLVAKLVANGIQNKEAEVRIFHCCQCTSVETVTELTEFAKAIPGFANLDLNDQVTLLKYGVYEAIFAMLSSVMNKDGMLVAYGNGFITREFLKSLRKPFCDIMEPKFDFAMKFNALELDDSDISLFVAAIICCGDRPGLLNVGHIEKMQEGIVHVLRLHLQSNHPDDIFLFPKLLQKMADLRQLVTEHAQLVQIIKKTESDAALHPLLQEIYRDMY

Experiment [5] addresses human Peroxisome Proliferator-activated Receptor delta (PPARd), PPARD (gene 5467) (UniProt Q03181). The experiment can be described thus: ATG_PPARd_TRANS: Attagene TRANS-FACTORIAL HepG2 Assay for human Peroxisome Proliferator-activated Receptor delta (PPARd) (AID 2283002; active means hit-call score of the fitted dose curve at least 0.9, where 1 is the maximum). A digest of the protocol:
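Read-out is induced reporter mRNA, quantified by RT-PCR with fluorescent labelling and capillary electrophoresis after 24 h dosing. Cells are HepG2 transiently carrying multiple GAL4-UAS reporter units driven by exogenous NR-GAL4 chimeras; DMSO serves as baseline.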

The target of experiment [6] is Cellular tumor antigen p53 (Homo sapiens) (UniProt P04637). In words: ATG_p53_CIS: Attagene CIS-FACTORIAL HepG2 Assay for human p53 Transcription Factor (AID 2282994). The note with it: HepG2 p53 cis-element reporter, Attagene mRNA; actives raise or lower the signal. An outline of the steps:
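Steps: transfect HepG2 with multiplexed cis reporter constructs; dose chemicals 24 h; extract RNA, reverse-transcribe, PCR-amplify reporter sequences; FAM-label, HpaI-digest, resolve fragments by CE. Activity fitted both directions relative to DMSO.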

Experiment [7] is described as follows: BSK_3C_TissueFactor: BioMAP Diversity Plus: 3C Assay for Tissue Factor Biomarker Activity (AID 2282997). The note with it: BioMAP 3C HUVEC, tissue factor biomarker readout; actives raise or lower the signal. An outline of the steps: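 HUVEC, 3C system, 24 h post-dose; Tissue Factor by ELISA; bidirectional fit vs DMSO baseline.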
The nature of experiment [8]: BSK_3C_uPAR: BioMAP Diversity Plus: 3C Assay for Urokinase-type plasminogen activator receptor (uPAR) Biomarker Activity (AID 2282998). The note with it: BioMAP 3C HUVEC, uPAR biomarker ELISA; actives raise or lower the signal. A digest of the protocol:
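In this endothelial cell-based assay, human umbilical vein primary cells were treated with chemicals and harvested at 24 h. uPAR was quantified using ELISA, with gains or losses fitted relative to DMSO controls.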
For orientation: ELISA stands for enzyme-linked immunosorbent assay.

The nature of experiment [9]: BSK_3C_VCAM1: BioMAP Diversity Plus: 3C Assay for Vascular cell adhesion molecule 1 (VCAM1) Biomarker Activity (AID 2282999). The note with it: BioMAP 3C HUVEC, VCAM1 ELISA, cytokine-stimulated; actives raise or lower the signal. A digest of the protocol: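 Activity fitted in both directions relative to DMSO, with ELISA measurement of the surface marker on primary HUVEC (3C) at 24 h post-treatment; parallel SRB staining (0.1% SRB, TCA-fixed, 560 nm) flagged overt cytotoxicity.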

Experiment [10] can be described thus: BSK_4H_Eotaxin3: BioMAP Diversity Plus: 4H Assay for Eotaxin 3 Biomarker Activity (AID 2283000).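 On outcome: CCL26 protein level quantified by ELISA in parallel with SRB cytotoxicity check.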 The note with it: primary human endothelial cells (HUVEC); actives raise or lower the signal. An outline of the steps: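 Readout is Eotaxin-3 (CCL26) level by ELISA in primary human umbilical vein endothelial cells harvested 24 h after chemical exposure; activity fitted in both directions against DMSO control.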

Sequence of human Peroxisome Proliferator-activated Receptor delta (PPARd), PPARD (gene 5467) (Q03181 whole entry, looked up, the tested form may be a part): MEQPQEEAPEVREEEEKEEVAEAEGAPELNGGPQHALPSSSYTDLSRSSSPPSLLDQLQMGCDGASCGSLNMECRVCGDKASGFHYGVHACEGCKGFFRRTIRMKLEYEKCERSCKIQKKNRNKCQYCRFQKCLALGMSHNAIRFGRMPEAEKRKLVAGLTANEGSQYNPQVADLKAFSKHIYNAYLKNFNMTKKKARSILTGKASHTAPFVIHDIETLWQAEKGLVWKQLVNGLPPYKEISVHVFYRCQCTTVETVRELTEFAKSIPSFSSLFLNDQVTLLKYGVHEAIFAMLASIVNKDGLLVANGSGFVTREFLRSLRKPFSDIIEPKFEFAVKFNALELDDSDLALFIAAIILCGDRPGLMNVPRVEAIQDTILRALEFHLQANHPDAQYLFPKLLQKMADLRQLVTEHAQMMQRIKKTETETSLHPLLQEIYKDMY
Sequence of Cellular tumor antigen p53 (Homo sapiens) (P04637 whole entry, looked up, the tested form may be a part): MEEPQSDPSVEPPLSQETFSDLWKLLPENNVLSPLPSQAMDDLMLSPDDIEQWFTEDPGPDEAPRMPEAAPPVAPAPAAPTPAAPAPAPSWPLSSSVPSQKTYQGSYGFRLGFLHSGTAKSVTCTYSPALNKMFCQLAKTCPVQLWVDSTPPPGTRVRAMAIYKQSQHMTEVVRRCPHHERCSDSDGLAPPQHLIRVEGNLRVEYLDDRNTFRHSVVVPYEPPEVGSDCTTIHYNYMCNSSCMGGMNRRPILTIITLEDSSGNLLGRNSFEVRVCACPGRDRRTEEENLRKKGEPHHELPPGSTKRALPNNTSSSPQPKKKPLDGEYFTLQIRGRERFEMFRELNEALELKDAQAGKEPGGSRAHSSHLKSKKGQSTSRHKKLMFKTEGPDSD

For `CNC(=O)CSP(=O)(OC)OC`, the compound was classed as inactive in [1], in experiment [2], in experiment [3], in [4] and in [5].
Take `Cc1cc(Cl)ccc1OCCCC(=O)O`: the call in experiment [1], in [2], in [6] and in experiment [4] was inactive.
The term AC50 denotes the midpoint of the concentration-response curve, whichever way the signal moves. For the compound `CCCSP(=S)(OCC)Oc1ccc(Cl)cc1Cl` (stereo unspecified), the result in experiment [1], in [3], in experiment [4] and in [5] was inactive. Further, the AC50 in [2] was 13.3 µM (active).
For the compound `CCCCCCCCCCCCc1cccc(S(=O)(=O)O)c1`, the call in experiment [1], in experiment [3], in experiment [7], in experiment [8], in [9] and in [10] was inactive. In addition, the AC50 was 44.3 µM (active) in [2] and 30 µM (active) in experiment [4].
Consider `O=[N+]([O-])c1ccc(Nc2ccccc2)cc1`, for which the compound was classed as inactive in [1], in experiment [2], in experiment [6], in experiment [7], in experiment [8] and in experiment [9]. For the same compound, the outcome in experiment [10] and in experiment [4] was inactive.
With `O=C=Nc1ccc(Cl)cc1`, the compound was called inactive in experiment [1], in experiment [2] and in experiment [6].
For the compound `CCCCN(CCCCO)N=O`, the call in experiment [1], in [2], in experiment [3], in [6] and in experiment [5] was inactive.
Regarding `ClCCCCl`, the call in [1], in experiment [2], in experiment [3], in experiment [6] and in [5] was inactive.
In the case of `C#C[C@]1(O)CC[C@H]2[C@@H]3CCC4=CC(=O)CC[C@]4(C)[C@H]3CC[C@@]21C`, the compound was classed as inactive in experiment [1], in experiment [2] and in [6].
`CC(F)(F)CC(F)(F)F`: the compound was called inactive in [1], in experiment [2], in [3], in [6] and in experiment [5].
Take `COC(F)(C(F)(F)C(F)(F)F)C(F)(C(F)(F)F)C(F)(F)F` (stereo unspecified): the outcome in [1], in experiment [2], in experiment [3], in experiment [6] and in experiment [5] was inactive.
With `Nc1ccc(N)cc1`, the outcome in [1], in experiment [3], in experiment [7], in experiment [8], in experiment [9] and in experiment [10] was inactive. In addition, the result in [4] was inactive. In experiment [2], the AC50 was 11.5 µM (active) and 12.4 µM (active).
In the case of `Oc1ccc(Cc2ccc(O)cc2)cc1`, the outcome in experiment [1], in experiment [6], in experiment [7], in experiment [8], in experiment [9] and in experiment [10] was inactive. Besides, the result in [4] was inactive. The AC50 in experiment [2] was 100 µM (active).
For the compound `CCCCCCCCCCCCCl`, the result in experiment [2], in experiment [3] and in experiment [6] was inactive.
Take `Cc1ccccc1OP(=O)(Oc1ccccc1C)Oc1ccccc1C`: the AC50 was 8.48 µM (active) in experiment [2]; 119 µM (active) in [3]; 5.08 µM (active) in [7]; 11.1 µM (active) in experiment [8]; 11.8 µM (active) in [9]; 9.39 µM (active) in experiment [10]. Besides, the compound was called inactive in [6] and in experiment [5].
Take `CC(C)(C#N)N=NC(C)(C)C#N`: the call in experiment [2], in [3] and in experiment [6] was inactive.
Regarding `Nc1ncn[nH]1`, the compound was called inactive in experiment [2] and in [3].
`CC(C)=CC1C(C(=O)OCc2cccc(Oc3ccccc3)c2)C1(C)C` (stereo unspecified): the compound was called inactive in experiment [2], in experiment [3], in [6], in experiment [7], in [8] and in experiment [9]. The result in experiment [10] was inactive.
As to `COc1nn(C(=O)NS(=O)(=O)c2ccccc2OC(F)(F)F)c(=O)n1C`, the compound was classed as inactive in experiment [1], in experiment [2] and in experiment [5].
For the compound `CC(C)(c1ccccc1)c1cc(-n2nc3ccccc3n2)c(O)c(C(C)(C)c2ccccc2)c1`, the compound was called inactive in experiment [1], in [2], in [6] and in [5].
In the case of `Cc1c([N+](=O)[O-])c(C)c([N+](=O)[O-])c(C(C)(C)C)c1[N+](=O)[O-]`, the compound was called inactive in experiment [2], in experiment [3], in experiment [6] and in experiment [7]. For the same compound, the AC50 is 20 µM (active) in experiment [8], 20 µM (active) in experiment [9] and 28.2 µM (active) in experiment [10].
In the case of `CC(c1ccc(O)cc1)c1ccc(O)cc1`, the AC50 in experiment [2] is 67.4 µM (active); in experiment [3], 120 µM (active). Besides, the compound was classed as inactive in experiment [6] and in experiment [4].
In the case of `Cc1cc(C(F)(C(F)(F)F)C(F)(F)F)ccc1NC(=O)c1cccc(I)c1C(=O)NC(C)(C)CS(C)(=O)=O`, the result in experiment [2], in experiment [3] and in experiment [6] was inactive.
As to `CC(c1ccccc1)(c1ccc(O)cc1)c1ccc(O)cc1`, the results for the half-maximal activity concentration (AC50) in [1], in experiment [2] and in experiment [6] were 14.6 µM (active), 11.1 µM (active) and 16.2 µM (active), respectively. For the same compound, in experiment [5], the call was inactive.
Regarding `N#Cc1ccccc1N`, the compound was called inactive in experiment [1], in experiment [2], in [6] and in experiment [4].
In the case of `CCOP(=S)(OCC)OP(=S)(OCC)OCC`, the compound was called inactive in [2], in [3], in experiment [6], in experiment [7] and in experiment [5]. Moreover, the half-maximal activity concentration (AC50) in experiment [8] is 34 µM (active); in [9] it was 31.9 µM (active); in [10] it was 35.6 µM (active).
With `O=S(=O)(Oc1ccc(Cl)cc1)c1ccc(Cl)cc1`, the outcome in experiment [1] and in experiment [5] was inactive. The AC50 in [2] is 23.1 µM (active).
On to `C=CCOC(F)(C(F)(F)F)C(F)(F)F`, for which the outcome in [1], in [2], in experiment [6], in experiment [4] and in [5] was inactive.
For the compound `ClCc1ccccc1Cl`, the values for the AC50 in [2] and in experiment [3] were 12.4 µM (active) and 74.7 µM (active), respectively.
For `O=S(=O)(F)C(F)(F)C(F)(F)C(F)(F)C(F)(F)F`, the compound was called inactive in experiment [1], in experiment [2], in [6] and in experiment [4].
